Measurements: PubChem BioAssay (NCATS)
Records with an inconclusive call do not appear. Activity calls are given as the source filed them. Calls come from the whole dose curve; as a rule, active = well fitted curve in the direction sought with a large enough effect; inconclusive = small, poorly fitted or top-dose-only effect, or another doubt; inactive = no such curve, though single readings can be large; an effect the other way counts as inactive or inconclusive.

Columns and labels:
[1] = qHTS of pediatric cancer cell lines to identify multiple opportunities for drug repurposing: Primary screen for control Hh wild type fibroblast cells (AID 1347106);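 note: series mostly up to about 46 µM; a drop in luminescence marks cytotoxicity and a rise apparent proliferation; nearly all actives have a fitted effect of over 55% in size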
Summary of the method: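 Cells (500-1,000/well) in growth media were settled 5 h at 37 degrees C, then given compounds for 48 h. Viability was read as CellTiter-Glo luminescence. Primary runs used MIPE at 11 points (0.78 nM-46 µM) and NPC at 8 points (0.59 nM-46 µM); follow-ups used 11 points.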

[2] = qHTS of pediatric cancer cell lines to identify multiple opportunities for drug repurposing: Primary screen for Rh30 cells (AID 1347107); note: series mostly up to about 46 µM; nearly all actives have a fitted effect of over 75% in size
Summary of the method: (§1)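 Viability after 48 h compound treatment at 37C, 500-1,000 cells/well, read as ATP luminescence with CellTiter-Glo. Primary screens used 11-point (MIPE, 0.78 nM-46 µM) or 8-point (NPC, 0.59 nM-46 µM) final concentrations; follow-up screens used 11-point dilutions.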

[3] = qHTS of pediatric cancer cell lines to identify multiple opportunities for drug repurposing: Primary screen for Rh41 cells (AID 1347108);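 note: series mostly up to about 46 µM; luminescence drop marks cytotoxic hits; nearly all actives have a fitted effect of over 70% in size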
Summary of the method: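 Cells plated at 500-1,000/well in growth medium, compounds added after 5 h. MIPE tested at 11 points (from 0.78 nM), NPC at 8 points (from 0.59 nM). CellTiter-Glo luminescence after 48 h; concentration-response curves from primary screen.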

[4] = qHTS of pediatric cancer cell lines to identify multiple opportunities for drug repurposing: Confirmatory screen for NB1643 cells (AID 1347109); note: nearly all actives have a fitted effect of over 45% in size; note: potency is the fitted concentration of half-maximal effect
Summary of the method: as §1

[5] = qHTS of pediatric cancer cell lines to identify multiple opportunities for drug repurposing: Confirmatory screen for A673 cells (AID 1347110); note: nearly all actives have a fitted effect of over 65% in size; note: potency is the fitted concentration of half-maximal effect
Summary of the method: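 Forty-eight-hour viability assay. Follow-up compounds ran at 11-point dilutions; positive control bortezomib at 2.3 uM final, neutral control DMSO.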

[6] = qHTS of pediatric cancer cell lines to identify multiple opportunities for drug repurposing: Confirmatory screen for SK-N-MC cells (AID 1347111); conditions: SK-N-MC cell viability;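 note: potency is the fitted concentration of half-maximal effect; cells exposed to compound for 48 h before the readout; nearly all actives have a fitted effect of over 70% in size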
Summary of the method: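 SK-N-MC cells at 500-1,000 cells/well in growth media were pre-incubated 5 h, then exposed to compounds at 11-point dilutions for 48 h at 37 degrees C, 5% CO2. Viability was read as CellTiter-Glo luminescence.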

[7] = qHTS of pediatric cancer cell lines to identify multiple opportunities for drug repurposing: Confirmatory screen for BT-12 cells (AID 1347112); note: nearly all actives have a fitted effect of over 55% in size
Summary of the method: as §1

[8] = qHTS of pediatric cancer cell lines to identify multiple opportunities for drug repurposing: Confirmatory screen for LAN-5 cells (AID 1347113); note: nearly all actives have a fitted effect of over 65% in size; note: potency is the fitted concentration of half-maximal effect
Summary of the method: as §1

[9] = qHTS of pediatric cancer cell lines to identify multiple opportunities for drug repurposing: Confirmatory screen for DAOY cells (AID 1347114); note: nearly all actives have a fitted effect of over 65% in size
Summary of the method: (§2)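 Viability measured as metabolically active cells via CellTiter-Glo luminescence following 48 hours of compound exposure, 11-point dilutions in confirmatory testing. 500-1,000 cells/well plated 5 hours before dosing; controls were DMSO and 2.3 µM bortezomib.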

[10] = qHTS of pediatric cancer cell lines to identify multiple opportunities for drug repurposing: Confirmatory screen for NB-EBc1 cells (AID 1347115); note: nearly all actives have a fitted effect of over 45% in size
Summary of the method: as §1

[11] = qHTS of pediatric cancer cell lines to identify multiple opportunities for drug repurposing: Confirmatory screen for BT-37 cells (AID 1347117); note: nearly all actives have a fitted effect of over 55% in size; note: potency is the fitted concentration of half-maximal effect
Summary of the method: as §1

[12] = qHTS of pediatric cancer cell lines to identify multiple opportunities for drug repurposing: Confirmatory screen for TC32 cells (AID 1347118); conditions: TC32 Ewing sarcoma cells viability qHTS; note: potency is the fitted concentration of half-maximal effect; nearly all actives have a fitted effect of over 65% in size
Summary of the method: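 Measured quantity: luminescence from CellTiter-Glo, reflecting metabolically active TC32 cells following 48 h of compound. Curves came straight from multi-point titrations, with 8 or 11 points in primary and 11 in confirmatory screening.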

[13] = qHTS of pediatric cancer cell lines to identify multiple opportunities for drug repurposing: Confirmatory screen for control Hh wild type fibroblast cells (AID 1347121); note: nearly all actives have a fitted effect of over 70% in size
Summary of the method: as §1

[14] = qHTS of pediatric cancer cell lines to identify multiple opportunities for drug repurposing: Confirmatory screen for U-2 OS cells (AID 1347122); note: nearly all actives have a fitted effect of over 65% in size
Summary of the method: as §1

[15] = qHTS of pediatric cancer cell lines to identify multiple opportunities for drug repurposing: Confirmatory screen for Rh41 cells (AID 1347123);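 note: 48 h compound exposure; nearly all actives have a fitted effect of over 60% in size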; note: potency is the fitted concentration of half-maximal effect
Summary of the method: as §1

[16] = qHTS of pediatric cancer cell lines to identify multiple opportunities for drug repurposing: Confirmatory screen for RD cells (AID 1347124); note: potency is the fitted concentration of half-maximal effect
Summary of the method: as §1

[17] = qHTS of pediatric cancer cell lines to identify multiple opportunities for drug repurposing: Confirmatory screen for Rh18 cells (AID 1347125); note: nearly all actives have a fitted effect of over 55% in size; note: potency is the fitted concentration of half-maximal effect
Summary of the method: as §1

[18] = qHTS of pediatric cancer cell lines to identify multiple opportunities for drug repurposing: Confirmatory screen for Rh30 cells (AID 1347126); note: nearly all actives have a fitted effect of over 55% in size; note: potency is the fitted concentration of half-maximal effect
Summary of the method: as §1

[19] = qHTS of pediatric cancer cell lines to identify multiple opportunities for drug repurposing: Confirmatory screen for MG 63 (6-TG R) cells (AID 1347119); note: nearly all actives have a fitted effect of over 55% in size
Summary of the method: as §1

[20] = qHTS of pediatric cancer cell lines to identify multiple opportunities for drug repurposing: Confirmatory screen for SJ-GBM2 cells (AID 1347116); note: nearly all actives have a fitted effect of over 60% in size
Summary of the method: as §2

Measured: Potency

O=C(Cn1ccnc1[N+](=O)[O-])NCCO
inactive: [1] | [2] | [3]

CN[C@@H]1[C@@H](O)[C@@H](O[C@@H]2[C@H](O)[C@H](O[C@H]3OC(CN)=CC[C@H]3N)[C@@H](N)C[C@H]2N)OCC1(C)O (some centres not stated)
inactive: [1] | [2] | [3]

CN1CC(=O)NC1=N
inactive: [1] | [2] | [3]

CCCCOC(=O)c1ccc(N)cc1
inactive: [1] | [2] | [3]

Cc1ccc2c(c1)c1c3n2CCNC3CCC1 (configuration not stated)
inactive: [1] | [2] | [3]

CC(=O)OC[C@H]1O[C@@](COC(C)=O)(O[C@H]2O[C@H](COC(C)=O)[C@@H](OC(C)=O)[C@H](OC(C)=O)[C@H]2OC(C)=O)[C@@H](OC(C)=O)[C@@H]1OC(C)=O
inactive: [1] | [2] | [3]

O=C(O)c1ccccc1OP(=O)(O)O
inactive: [1] | [2] | [3]

CCN(CC)CCc1nc(-c2ccccc2)no1
inactive: [1] | [2] | [3]

CCOc1ccc(C(=O)OCCN(CC)CC)cc1
inactive: [1] | [2] | [3]

CN(C/C=C/C#CC(C)(C)C)Cc1cccc2ccccc12
inactive: [1] | [2] | [3]

CCN1CC(CCN2CCOCC2)C(c2ccccc2)(c2ccccc2)C1=O (configuration not stated)
inactive: [1] | [2] | [3]

CC1CCc2cc(F)cc3c(=O)c(C(=O)O)cn1c23 (configuration not stated)
inactive: [1] | [2] | [3]

CCN[C@H]1CN(CCCOC)S(=O)(=O)c2sc(S(N)(=O)=O)cc21
inactive: [1] | [2] | [3]

CN1C(=O)CC(c2ccccc2)C1=O (configuration not stated)
inactive: [1] | [2] | [3]

CCN(CC)S(=O)(=O)c1ccc(C(=O)O)cc1
inactive: [1] | [2] | [3]

CC(C)=CCC/C(C)=C/CO
inactive: [1] | [2] | [3]

O=C(O)c1ccc[n+]([O-])c1
inactive: [1] | [2] | [3]

Nc1ccncc1N
inactive: [1] | [2] | [3]

COc1ccc(Cc2cnc(N)nc2N)cc1OC
inactive: [1] | [2] | [3]

NS(=O)(=O)c1ccc(C(=O)O)cc1
inactive: [1] | [2] | [3]

O=C(O)CNC(=O)c1ccccc1I
inactive: [1] | [2] | [3]

NC(N)=NS(=O)(=O)c1ccc(N)cc1
inactive: [1] | [2] | [3]

NC(=O)c1ccc([N+](=O)[O-])cc1Cl
inactive: [1] | [2] | [3]

CC(C)=CCC[C@@](C)(O)[C@H]1CC=C(C)CC1
inactive: [1] | [2] | [3]

C[C@@H]1O[C@@H](OC[C@H]2O[C@@H](Oc3c(-c4ccc(O)c(O)c4)oc4cc(O)cc(O)c4c3=O)[C@H](O)[C@@H](O)[C@@H]2O)[C@H](O)[C@H](O)[C@H]1O
inactive: [1] | [2] | [3]

O=C(Cn1ccnc1[N+](=O)[O-])NCc1ccccc1
inactive: [1] | [2] | [3] | [4] | [7] | [8] | [9] | [10] | [11] | [13] | [14] | [15] | [16] | [17]
active: [5] 1.17 µM | [6] 2.93 µM | [12] 1.85 µM

CC(CN(C)C)C(C)(O)Cc1ccc(Cl)cc1 (configuration not stated)
inactive: [1] | [2] | [3]

C[N+](C)(C)CC(O)CC(=O)[O-] (configuration not stated)
inactive: [1] | [2] | [3]

O=C(O)COC(=O)Cc1ccccc1Nc1c(Cl)cccc1Cl
inactive: [1] | [2] | [3]

CCN(CC)CC1CCCCN1CC(=O)N1c2ccccc2C(=O)Nc2cccnc21 (configuration not stated)
inactive: [1] | [2] | [3]

CCOC(=O)c1cccnc1
inactive: [1] | [2] | [3]

O=C1C(c2[nH]c3ccccc3c2O)=Nc2ccccc21
inactive: [1] | [2] | [3]

Cc1ncc(CO)c(CN)c1O
inactive: [1] | [2] | [3]

C[C@H]1COc2c(C3(N)CC3)c(F)cc3c(=O)c(C(=O)O)cn1c23
inactive: [1] | [2] | [3]

CNc1c2c(nn1C)CCCC2
inactive: [1] | [2] | [3]

Cc1ccsc1C(=CCCN1CCC[C@@H](C(=O)O)C1)c1sccc1C
inactive: [1] | [2] | [3]

CC(=O)OCC(=O)[C@@]1(O)CC[C@H]2[C@@H]3CCC4=CC(=O)C=C[C@]4(C)[C@@]3(F)[C@@H](O)C[C@@]21C
inactive: [1] | [2] | [3] | [9] | [14]
active: [4] 10.4 µM | [6] 16.5 µM | [8] 14.7 µM | [11] 16.5 µM | [12] 14.7 µM | [15] 11.7 µM | [16] 20.8 µM | [17] 18.5 µM | [18] 13.1 µM

COc1ccc(-c2cc(=O)c3c(O)cc(O[C@@H]4O[C@H](CO[C@@H]5O[C@@H](C)[C@H](O)[C@@H](O)[C@H]5O)[C@@H](O)[C@H](O)[C@H]4O)cc3o2)cc1O
inactive: [2] | [3]

CC(C)CCOC(=O)c1ccc(N(C)C)cc1
inactive: [1] | [2] | [3]

CC[C@H](C)[C@H](N)C(=O)O
inactive: [1] | [2] | [3]

CC(C)C[C@@H](N)C(=O)O
inactive: [1] | [2] | [3]

CC1CC(OC(=O)c2ccccc2O)CC(C)(C)C1 (configuration not stated)
inactive: [1] | [2] | [3]

O=C(/C=C/c1ccc(O)c(O)c1)O[C@@H]1C[C@@](OC(=O)/C=C/c2ccc(O)c(O)c2)(C(=O)O)C[C@@H](O)[C@@H]1O
inactive: [1] | [2] | [3]

COc1cc(C(=O)NCCCCCC(=O)O)cc(OC)c1OC
inactive: [1] | [2] | [3] | [4] | [5] | [7] | [9] | [10] | [11] | [19] | [13] | [14] | [15] | [16] | [17] | [18]

COc1ccc(C(=O)N2CCN(CC(=O)N3CCOCC3)CC2)cc1
inactive: [1] | [2] | [3]

Cc1ccc(C(C)C)c(O)c1
inactive: [1] | [2] | [3]

CC(=O)[C@@]1(O)CC[C@H]2[C@@H]3C[C@H](C)C4=CC(=O)C=C[C@]4(C)[C@@]3(F)[C@@H](O)C[C@@]21C
inactive: [1] | [2] | [3] | [4] | [5] | [7] | [8] | [9] | [10] | [20] | [11] | [19] | [13] | [14] | [16] | [17] | [18]
active: [6] 23.3 µM | [12] 2.93 µM

CN1C(C)(C)CCCC1(C)C
inactive: [2] | [3]

Cc1cccc(C)c1NC(=O)CC12CCCN1CCC2
inactive: [1] | [2] | [3]

O=C(O)c1ccccc1C(=O)Nc1ccc(S(=O)(=O)Nc2nccs2)cc1
inactive: [1] | [2] | [3]

CC1(C)[C@@H](OC(=O)CCC(=O)O)CC[C@]2(C)[C@H]3C(=O)C=C4[C@@H]5C[C@@](C)(C(=O)O)CC[C@]5(C)CC[C@@]4(C)[C@]3(C)CC[C@@H]12
inactive: [1] | [2] | [3]

CCCCCCCCCCC(CO)CCCCCCCC (configuration not stated)
inactive: [1] | [2] | [3]

Cc1c(Cn2ccnc2)c2ccccc2n1CCC(=O)O
inactive: [1] | [2] | [3]

COc1ccccc1OCC(O)CO (configuration not stated)
inactive: [1] | [2] | [3]

CC(=O)N(CC(O)CO)c1c(I)c(C(=O)NCC(O)CO)c(I)c(C(=O)NCC(O)CO)c1I (configuration not stated)
inactive: [1] | [2] | [3]
